Tg IFNy HTS: T. gondii growth inhibition with IFN-gamma, primary screen, cell-based | Toxoplasma gondii growth in IFN-gamma-treated host cells; stronger effect = lower value | activity change, negative = inhibition, % (test concentration not listed) | 69,000 tested, 3.8% active; in the data active = activity change below about -70%, passing the limit was not always enough;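 note: host cells are HeLa cells infected with Toxoplasma gondii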
Active calls of the source: *; ! = repeats disagree. Shown is part of a subset that was picked to be rich in hits.

`c1ccc2c(c1)nc1c2ccc2[nH]onc21` gave Tg IFNy HTS -2.
For COc1cccc(S(=O)(=O)N2CCCCN3[C@H](CO)[C@H](c4ccc(C#CCC(C)C)cc4)[C@H]3C2)c1 the results were Tg IFNy HTS -81*.
Screening CC(C)NC(=O)c1ccc2ncnc(N3CCCCC3)c2c1 returned Tg IFNy HTS -10.
Screening COC1CCC[C@@H]2CN(c3ncc(C)cn3)C[C@@H]12 (stereo partly drawn) returned Tg IFNy HTS -35.
`COCC1(C(=O)N(Cc2c(C)nn(C)c2C)C(C)C)CCC1` gave Tg IFNy HTS -3.
For CC(C)c1cc(N2Cc3cnn(CCO)c3C2)nc(C(F)(F)F)n1 the results were Tg IFNy HTS -29.
Screening CN1CCC2(CC1)CN(C(=O)[C@H](N)Cc1ccccc1)CCN2C returned Tg IFNy HTS -2.
`CCCn1ncc(C(=O)NCc2cn3c(n2)SCC3)c1C` gave Tg IFNy HTS -1.
CCN1C(=O)CCc2cc(NC(=O)Cc3cccc(F)c3)ccc21 was read as Tg IFNy HTS -18.
`Cn1ccnc1CN1CCC(c2cc(Cc3ccccc3)[nH]n2)CC1` gave Tg IFNy HTS 1.
Screening CSc1ccc(C2c3[nH]c4ccccc4c3CCN2C(=O)c2ccc3c(c2)OCO3)cc1 (stereo not drawn) returned Tg IFNy HTS 209.
Screening CC(C)CCN1C2(CCN(C(=O)CN(C)C)C2)c2ccccc2S1(=O)=O (stereo not drawn) returned Tg IFNy HTS 12.
Screening Cc1ccnn1CCC(=O)NCc1nnc(-c2nccc3ccccc23)o1 returned Tg IFNy HTS 52.
For C[C@H]1CN([C@@H](C)CO)S(=O)(=O)c2ccc(C#CC3(O)CCCC3)cc2O[C@H]1CN(C)C(=O)Nc1cccc(F)c1 the results were Tg IFNy HTS -62.
For COCCN1CCCC(O)(CN2CCN(Cc3nccn3C)CC2)C1=O (stereo not drawn) the results were Tg IFNy HTS -3.
`CN1CCN(c2ccc(NC(=O)Nc3ccc(C(F)(F)F)cc3)cc2)CC1` gave Tg IFNy HTS 1.
CCOC(=O)Cc1csc(-c2ccc(Cl)cc2)n1 was read as Tg IFNy HTS 33.
O=C(NCCCn1ncc2ccccc21)c1n[nH]c2c1CCC2 was read as Tg IFNy HTS 7.
Screening COc1ccc(-c2cc3c(=O)n(Cc4nc(-c5ccc(OC(C)C)cc5)oc4C)ccn3n2)cc1OC returned Tg IFNy HTS -92*.
`Cc1cccc(Nc2ncnc3ccccc23)c1` gave Tg IFNy HTS -51.
Screening Cc1cnn(Cc2nc(-c3ccc(NC(=O)c4ccc(C(F)(F)F)cc4)cc3)oc2C)c1 returned Tg IFNy HTS -63.
`CC(C)(C)C1CCc2[nH]nc(C(=O)Nc3cccc(Cn4cncn4)c3)c2C1` (stereo not drawn) gave Tg IFNy HTS 0.
COc1ccccc1C(=O)Nc1ccc2c3c(cccc13)CC2 was read as Tg IFNy HTS -102*.
For Cc1ccc(-c2cc(C3CCN(C(=O)C4CCCO4)C3)nc(N(C)C)n2)cc1 (stereo not drawn) the results were Tg IFNy HTS -60.
For Cc1cc(C2CCCCCN2Cc2ccc(O)cc2)on1 (stereo not drawn) the results were Tg IFNy HTS 30.
`CCc1cccc(NC(=O)c2nc(Nc3ccc(C)cc3)c3ccccc3n2)c1` gave Tg IFNy HTS 88.
Cc1cccc(-n2c(SCC(N)=O)nnc2-c2cccs2)c1C was read as Tg IFNy HTS -3.
CC(CNC(=O)c1cc2cc(S(=O)(=O)N(C)C)ccc2n1Cc1ccncc1)c1ccccc1 (stereo not drawn) was read as Tg IFNy HTS -11.
Screening O=C(CC1CC2(CCN(C(=O)Nc3cccc(F)c3)CC2)Oc2ccccc21)NC1CC1 (stereo not drawn) returned Tg IFNy HTS -48.
`CCc1cccc(NC(=O)Cn2ncc3c(N4CCN(c5ccccc5)CC4)ncnc32)c1` gave Tg IFNy HTS -82*.
Screening Cn1c(-c2ccc(Cl)cc2)cs/c1=N\C(=S)NCCc1ccccc1 returned Tg IFNy HTS -57.
For COc1cccc(NC(=O)c2nc(Nc3ccc(C)cc3)c3ccccc3n2)c1 the results were Tg IFNy HTS -88*.
CC(C)C(C)NC(=O)c1ncn2c1CN(CC1CC1)S(=O)(=O)c1ccccc1-2 (stereo not drawn) was read as Tg IFNy HTS -13.
Cc1ccoc1C(=O)N1CCc2c(CNc3ncccn3)cncc2C1 was read as Tg IFNy HTS 1.
`CCOc1ccc(CNC(=O)c2nc(Nc3ccc(CC)cc3)c3ccccc3n2)cc1` gave Tg IFNy HTS 44.
For COc1cc(OC)c(NC(=O)N2CCC3(CC2)Nc2cc(C)ccc2-n2cccc23)cc1Cl the results were Tg IFNy HTS 342.
For Cc1ccc(Sc2c(Sc3ccc(C)cc3)c(=O)c2=O)cc1 the results were Tg IFNy HTS -88*.
For Cc1cc(C)n(Cc2nc(-c3ccc(NC(=O)c4cccc(N(C)C)c4)cc3)oc2C)n1 the results were Tg IFNy HTS -56.
COc1ccc(-c2nc(CN3C(=O)C(O)(c4cccc(F)c4)c4ccccc43)c(C)o2)cc1 (stereo not drawn) was read as Tg IFNy HTS -74*.
Screening CCCCOc1ccc(-c2nnc(-c3cccs3)n2-c2ccccc2)cc1 returned Tg IFNy HTS -80*.
Screening C[C@]12CCC3c4ccc(OC(=O)c5ccccc5)cc4CCC3C1CCC2=O (stereo partly drawn) returned Tg IFNy HTS 18.
For Cc1ccc(S(=O)(=O)N2CCC3(CC2)Nc2ccccc2-n2cccc23)cc1 the results were Tg IFNy HTS 28.
COc1ccc(Cl)cc1NC(=O)Nc1cc(C)nc2ccccc12 was read as Tg IFNy HTS -86*.
CCN1c2cc(C)ccc2-n2cccc2C12CCN(S(=O)(=O)c1ccc(C(C)C)cc1)CC2 was read as Tg IFNy HTS -28.
C=CCN1CCN(C(=O)Cc2ccsc2)Cc2cccnc21 was read as Tg IFNy HTS -4.
`CCNC(=O)c1nc(-c2ccc(Cl)cc2)n2c1CCCCC2` gave Tg IFNy HTS -7.
Screening COc1cc(N2CCC[C@@]3(C(=O)O)CN(C(C)=O)C[C@H]3C2)ncn1 returned Tg IFNy HTS -5.
For CN1C(=O)c2cc(NC(=O)NCc3ccccc3)ccc2OC[C@@H]2O[C@H](CC(=O)NCC3CCCCC3)CC[C@@H]21 the results were Tg IFNy HTS -87*.
For CN1CCC2(CC1)CN(C(=O)c1ccc(Cn3cnnn3)cc1)CCN2C the results were Tg IFNy HTS 0.
Screening C[C@H]1[C@H](C)CC[C@]2(C(=O)O)CC[C@]3(C)C(=CC[C@@H]4[C@@]5(C)C[C@@H](O)[C@H](O)[C@@](C)(CO)[C@@H]5CC[C@]43C)[C@H]12 returned Tg IFNy HTS -74*!.
`O=C(C1=Cc2ccccc2OC=C1)N1CCOC(c2ccc(F)cc2)C1` (stereo not drawn) gave Tg IFNy HTS -22.
C[C@@H]1CN([C@H](C)CO)C(=O)c2cc(/C=C/c3ccccc3)cnc2O[C@@H]1CN(C)S(=O)(=O)c1ccccc1F was read as Tg IFNy HTS -88*.
For CCn1cc2c(n1)CN(C(=O)COC)CC2COC (stereo not drawn) the results were Tg IFNy HTS 25.
CCn1cnc(NC(=O)N(C)Cc2cccc3ncccc23)n1 was read as Tg IFNy HTS -1.
